{"source": "PubChem BioAssay (NCATS)", "note": "Results filed as inconclusive are left out. Calls of active or inactive are those of the source. The call rests on the fitted dose curve; in most records, active means well fitted curve in the direction sought with a large enough effect; inconclusive means small, poorly fitted or top-dose-only effect, or another doubt; inactive means no such curve, though single readings can be large or run the other way. On the % scale 0 is the no-effect control and ±100 the full control effect."}
{"target": "Calcium and integrin-binding protein 1 (Homo sapiens) (UniProt Q99828)", "sequence (Q99828 whole entry, looked up)": "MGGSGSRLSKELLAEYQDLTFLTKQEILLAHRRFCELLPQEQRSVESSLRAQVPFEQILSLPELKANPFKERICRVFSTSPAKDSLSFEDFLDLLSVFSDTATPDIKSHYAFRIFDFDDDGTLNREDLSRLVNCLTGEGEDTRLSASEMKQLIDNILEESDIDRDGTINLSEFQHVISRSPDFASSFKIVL", "test": "Validation qHTS for Identification of Calcium Integrin Binding protein 1 (CIB1) Competitor (AID 1508618)", "details": "CIB1-GST / FITC-alphaIIb peptide fluorescence polarization; series mostly up to 114 µM; activity change, negative = inhibition: at the top concentration", "source_text": "Assay Provider: Ulhas P. Naik, PhD\nSidney Kimmel Medical College\nThomas Jefferson University, Philadelphia, PA\nPrimary function of platelets is to maintain hemostasis. At the site of vascular injury, platelets adhere to adhesive proteins such as collagen and von Willebrand factor. Adherent platelets are activated and generate soluble platelet agonists such as thrombin, ADP and thromboxane A2. Following exposure of circulating platelets to these agonists, results in platelet shape change, granule secretion and activation of platelet integrin alphaIIb-beta3. Ligand binding to activated integrin alphaIIb-beta3 triggers outside-in signaling, leading to platelet aggregation, stabilization of platelet plug, and clot retraction. Upon atherosclerotic plaque rupture also causes platelet plug formation, which underlies a number of cardiovascular diseases such as myocardial infraction and stroke. A number of anti-platelet drugs such as aspirin, clopidogrel, prasugrel, vorapaxar, and eptifibatide are currently available to prevent the thrombotic complications. However, these anti-platelet agents have several limitations including inherent variability in individual responses, developing resistance, and serious bleeding side effects. For these reasons they are not suitable for long-term protection. Based on the experiences with current anti-platelet drugs, it appears that the most useful therapeutic approach is to intersect the secondary responses such as integrin outside-in signaling or recruitment of platelets by TxA2 and secreted ADP. Compounds, which can largely preserve the primary hemostatic function of platelets but inhibit secondary response will be most desired therapeutic agents for treatment of cardiovascular disease.\nCIB1 is a calcium integrin binding protein, which specifically interact with the alphaIIb subunit of integrin alphaIIb-beta3. Binding of CIB1 to alphaIIb regulates the outside-in signaling in platelets, which is needed for thrombus stabilization and thrombus growth. […] Therefore, we propose that discovery of a small molecule that can prevent the association of CIB1 and alphaIIb-beta3 will be a potential anti-platelet agent that can block the thrombus formation without undue effect on hemostasis.\nTo develop fluorescence polarization (FP) assay using fluorescently labeled alphaIIb peptide and CIB1 protein. Using FP assay characterize the binding affinity, competitive inhibition, and acceptable Z factor (0.5 to1) in order to perform the HTS to identify small molecule compound that can prevent CIB1 binding to platelet integrin alphaIIbbeta3. This assay is screened against the NCATS LOPAC library to validate the amenability of the assay to qHTS.\n[1] Naik MU, Nigam A, Manrai P, et al. CIB1 deficiency results in impaired thrombosis: the potential role of CIB1 in outside-in signaling through integrin alpha IIb beta 3. J Thromb Haemost. 2009;7(11):1906-1914. doi:10.1111/j.1538-7836.2009.03581.\nSEQUENCE No. (1, 2, 3, etc.); […] (e.g., Cells, Incubation, Reagent, etc.); VALUE and DESCRIPTION.\n1; Reagent; 3 uL; Protein or buffer (4/3x)\n2; Compound; 46 nL; Control inhibitor / compound library\n3; Time; 15 min; Room temperature incubation\n4; Reagent; 1 uL; Fluorescent labeled peptide (4x)\n5; Time; 1000 rpm; Centrifuge\n6; Time; 15 min; Room temperature incubation\n7; Detection; Ex 480/ Em 540; ViewLux Fluorescence Read\nNOTES (numbers refer to sequence above)\n1; Protein Mixture: C1B1-GST (final concentrations of 1 uM). Buffer composition: 5 mM HEPES pH 7.4, 125 mM NaCl, 5 mM CaCl2, 0.01% Tween20.\n2; Control Inhibitor: unlabeled peptide (final concentration range 17.4 nM to 572 uM). Compound Library final concentration range 18.3 nM to 114 uM.\n3; Room temperature incubation.\n4; Fluorescent Labeled Peptide: FITC-aIIb (final concentration of 100 nM). Sequence of alphaIIb peptide: Acetyl-[…]-FITC (purity is 95.83%).\n6; Room temperature incubation.\n[…]"}
{"molecule": "O=C(Nc1ccc2[nH]ncc2c1)C1CCC1", "activity change, negative = inhibition": "7.98% (inactive)"}
{"molecule": "Nc1nc(SCc2ccc([N+](=O)[O-])cc2)c2ncn([C@@H]3O[C@H](CO)[C@@H](O)[C@H]3O)c2n1", "activity change, negative = inhibition": "-1.46% (inactive)"}
{"molecule": "COCCOc1cc2ncnc(Cl)c2cc1OCCOC", "activity change, negative = inhibition": "10.5% (inactive)"}
{"molecule": "C[C@@H](CN1CCC(Cc2ccccc2)CC1)[C@@H](O)c1ccc(O)cc1", "activity change, negative = inhibition": "3.65% (inactive)"}
{"molecule": "CCN(CC)CCCCNc1ncc2cc(-c3c(Cl)cccc3Cl)c(NC(=O)NC(C)(C)C)nc2n1", "activity change, negative = inhibition": "-1.55% (inactive)"}
{"molecule": "Brc1cc2c(cc1[C@H]1Nc3ccccc3[C@H]3C=CC[C@H]31)OCO2", "activity change, negative = inhibition": "6.01% (inactive)"}
{"molecule": "N[C@H](CCCP(=O)(O)O)C(=O)O", "activity change, negative = inhibition": "5.78% (inactive)"}
{"molecule": "Cn1ncc(S(=O)(=O)Cc2ccccc2)c(Br)c1=O", "activity change, negative = inhibition": "1.32% (inactive)"}
{"molecule": "CCNC(=O)[C@H]1O[C@@H](n2cnc3c(N)nc(NCCc4ccc(CCC(=O)O)cc4)nc32)[C@H](O)C1O", "note": "(stereo not given in full)", "activity change, negative = inhibition": "-2.36% (inactive)"}
{"molecule": "COc1ccccc1CN[C@@H]1CCCN[C@@H]1c1ccccc1", "activity change, negative = inhibition": "11.3% (inactive)"}
{"molecule": "NCC1OC(O[C@H]2[C@H](O)[C@@H](OC3C(O)C(N)CC(N)C3OC3OC(CO)C(O)C(O)C3N)O[C@@H]2CO)C(N)C(O)C1O", "note": "(stereo not given in full)", "activity change, negative = inhibition": "4.99% (inactive)"}
{"molecule": "C=CC(N)CCC(=O)O", "note": "(stereo not given)", "activity change, negative = inhibition": "8.21% (inactive)"}
{"molecule": "Nc1nc(Cl)nc2c1ncn2[C@@H]1O[C@H](CO)[C@@H](O)[C@H]1O", "activity change, negative = inhibition": "11.7% (inactive)"}
{"molecule": "Nc1nc(OCC2CCCCC2)c2[nH]cnc2n1", "activity change, negative = inhibition": "4.83% (inactive)"}
{"molecule": "CC(C)(C=O)Cc1cc(C(C)(C)C)c(O)c(C(C)(C)C)c1", "activity change, negative = inhibition": "8.17% (inactive)"}
{"molecule": "CC(N)C(=O)OC(C)(C)Cc1ccc(Cl)cc1", "note": "(stereo not given)", "activity change, negative = inhibition": "10.9% (inactive)"}
{"molecule": "COc1cc(OC)cc(-c2cc3cnc(N)nc3nc2NC(=O)NC(C)(C)C)c1", "activity change, negative = inhibition": "5.95% (inactive)"}
{"molecule": "CN1CC(=O)N/C1=N/C(=O)Nc1cccc(Cl)c1", "activity change, negative = inhibition": "-0.64% (inactive)"}
{"molecule": "CC(C)(C)c1ccc(S(=O)(=O)/C=C/C#N)cc1", "activity change, negative = inhibition": "3.18% (inactive)"}
{"molecule": "CCCCN(CC)c1nc(C)nc2c1c(C)cn2-c1c(C)cc(C)cc1C", "activity change, negative = inhibition": "2.01% (inactive)"}
{"molecule": "COCCOc1cc2nc[nH]c(=O)c2cc1OCCOC", "activity change, negative = inhibition": "6.01% (inactive)"}
{"molecule": "COc1ccccc1CNCCCCCCNCCCCCCCCNCCCCCCNCc1ccccc1OC", "activity change, negative = inhibition": "10.2% (inactive)"}
{"molecule": "C[N+]1(C)CCC(OC(=O)C(c2ccccc2)c2ccccc2)CC1", "activity change, negative = inhibition": "4.56% (inactive)"}
{"molecule": "CNC(=O)[C@H]1O[C@@H](n2cnc3c(NCc4ccc(N)cc4)ncnc32)[C@H](O)[C@@H]1O", "activity change, negative = inhibition": "6.9% (inactive)"}
{"molecule": "COC(=O)C1=C(C)NC(C)=C(C(=O)OC)C1c1cccc(NC(=O)NCCCN2CCC(c3cccc(OC)c3)CC2)c1", "activity change, negative = inhibition": "1.6% (inactive)"}
{"molecule": "Nc1nc(Cl)nc2c1ncn2[C@@H]1O[C@H](COP(=O)(O)OP(=O)(O)OP(=O)(O)O)[C@@H](O)[C@H]1O", "activity change, negative = inhibition": "7.78% (inactive)"}
{"molecule": "Cc1ccc(S(=O)(=O)/C=C/C#N)cc1", "activity change, negative = inhibition": "7.41% (inactive)"}
{"molecule": "COc1ccc(-c2cc(=O)c3c(O)c(OC)c(OC)cc3o2)cc1O", "activity change, negative = inhibition": "0.494% (inactive)"}
{"molecule": "COc1cc(OC)c(/C=C2/C(=O)Nc3ccccc32)c(OC)c1", "activity change, negative = inhibition": "11.5% (inactive)"}
{"molecule": "CNC(=O)[C@H]1O[C@@H](n2cnc3c(NCc4cccc(I)c4)ncnc32)[C@H](O)[C@@H]1O", "activity change, negative = inhibition": "4.3% (inactive)"}
{"molecule": "CN=c1nc(-c2ccccc2)n(-c2ccccc2)s1", "activity change, negative = inhibition": "10.1% (inactive)"}
{"molecule": "O=C1/C(=C/c2ccsc2)CC/C1=C\\c1cccs1", "activity change, negative = inhibition": "9.49% (inactive)"}
{"molecule": "CC[C@H]1OC(=O)[C@H](C)C(O[C@H]2C[C@@](C)(OC)[C@@H](O)[C@H](C)O2)[C@H](C)[C@@H](OC2O[C@H](C)C[C@H](N(C)C)[C@H]2O)[C@](C)(O)C[C@@H](C)CN(C)[C@H](C)[C@@H](O)[C@]1(C)O", "note": "(stereo not given in full)", "activity change, negative = inhibition": "0.046% (inactive)"}
{"molecule": "O=[N+]([O-])c1ccc(CSc2ncnc3c2ncn3[C@@H]2O[C@H](CO)[C@@H](O)[C@H]2O)cc1", "activity change, negative = inhibition": "7.19% (inactive)"}
{"molecule": "NC(=O)C1=CN(C2OC(COP(=O)(O)OP(=O)(O)OC[C@H]3O[C@@H](n4cnc5c(N)ncnc54)[C@H](OP(=O)(O)O)[C@@H]3O)C(O)C2O)C=CC1", "note": "(stereo not given in full)", "activity change, negative = inhibition": "3.83% (inactive)"}
{"molecule": "O=C(O)CC[C@@H](C(=O)O)N1C(=O)c2ccccc2C1=O", "activity change, negative = inhibition": "5.79% (inactive)"}
{"molecule": "O=c1cc(-c2ccccc2)oc2c(O)c(O)ccc12", "activity change, negative = inhibition": "-5.83% (inactive)"}
{"molecule": "Cc1cc(NC2CCCCC2)nc(-n2nc(C)cc2C)n1", "activity change, negative = inhibition": "3.13% (inactive)"}
{"molecule": "CCCCC#Cc1nc(NC)c2ncn([C@@H]3O[C@H](CO)[C@@H](O)[C@H]3O)c2n1", "activity change, negative = inhibition": "5.4% (inactive)"}
{"molecule": "CSc1nc(N)c2ncn([C@@H]3O[C@H](COP(=O)(O)OP(=O)(O)OP(=O)(O)O)[C@@H](O)[C@H]3O)c2n1", "activity change, negative = inhibition": "19.3% (inactive)"}
